Consider eight molecules from PubChem BioAssay (NCI).

Some test systems named below: NCI-H23 lung; NCI-H226 lung; NCI-H322M lung; HOP-62 NSCLC; NCI-H460 lung; NCI-H522 lung; A549/ATCC NSCLC; 786-0 renal; COLO 205 colon; DU-145 prostate; K-562 leukemia; MALME-3M melanoma; MDA-MB-231 breast; RXF 393 renal; SF-268 CNS; SF-295 CNS; SF-539 CNS; UACC-257 melanoma; M14 melanoma.
Experiment in all cases: NCI-60 one-dose screen, 48 h (100 = growth as untreated, 0 = no growth, -100 = all killed)
Holding throughout (settings): 10 µM unless noted

Compounds without any hit were thinned out: in the full panel of roughly 83,000, 20% have a hit.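 Single-dose data. Exposure time 48 hours. Values below 10 considered active.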 Values without a mark were called inactive. The source made the active and inactive calls.

Take `C=C(COC(C)=O)[C@H]1CC/C(C)=C/CC/C(C)=C/CC[C@@]2(C)O[C@H]2C1`: the growth in the experiment with NCI-H23 lung was 106%; with NCI-H226 lung it was 108%; with NCI-H322M lung it was 102%; in the experiment on HOP-62 NSCLC, 107%; in the experiment with NCI-H460 lung it was 106%; with NCI-H522 lung it was 95.3%. Also, the growth in the experiment on A549/ATCC NSCLC was 105%; in the experiment with 786-0 renal it was 96%; with COLO 205 colon it was 148%; in the experiment on DU-145 prostate, 109%; in the experiment with K-562 leukemia it was 100%; in the experiment on MALME-3M melanoma, 93.5%. Moreover, the growth in the experiment on MDA-MB-231 breast was 107%; with RXF 393 renal it was 112%; in the experiment with SF-268 CNS it was 97.2%; with SF-295 CNS it was 110%; in the experiment on SF-539 CNS, 114%; with UACC-257 melanoma, 100%. In addition, in the experiment with M14 melanoma, the growth was 106%.

Take `CCOC(=O)c1ccc(NC(=O)CSC(N)=O)cc1`: the growth in the experiment on NCI-H23 lung was 95.8%; in the experiment with NCI-H226 lung, 116%; in the experiment with NCI-H322M lung, 112%; with HOP-62 NSCLC, 113%; in the experiment with NCI-H460 lung, 101%; in the experiment on NCI-H522 lung, 72.8%. The growth was 98% with A549/ATCC NSCLC; 86.6% in the experiment with 786-0 renal; 98.3% in the experiment on COLO 205 colon; 114% in the experiment with DU-145 prostate; 103% in the experiment on K-562 leukemia; 145% in the experiment on MALME-3M melanoma. The growth was 95.9% in the experiment with MDA-MB-231 breast; 129% in the experiment with RXF 393 renal; 110% in the experiment on SF-268 CNS; 101% with SF-295 CNS; 96.4% in the experiment on SF-539 CNS; 107% in the experiment on UACC-257 melanoma. Further, in the experiment on M14 melanoma, the growth is 94.8%.

With `CCn1c(Cc2ccccc2Nc2c(Cl)cccc2Cl)nnc1SCC(=O)Nc1cccc(OC)c1`, the growth was 85% in the experiment with NCI-H23 lung; 83.3% in the experiment with NCI-H226 lung; 79.4% in the experiment on NCI-H322M lung; 94.2% in the experiment on HOP-62 NSCLC; 84.8% in the experiment on NCI-H460 lung; 42.6% with NCI-H522 lung. The growth in the experiment on A549/ATCC NSCLC is 66.1%; with 786-0 renal, 89.8%; in the experiment with COLO 205 colon it was 96.4%; in the experiment on DU-145 prostate, 94%; in the experiment on K-562 leukemia, 62.6%; with MALME-3M melanoma, 94.3%. The growth in the experiment with MDA-MB-231 breast was 61.6%; in the experiment with RXF 393 renal, 90%; in the experiment with SF-268 CNS, 82.1%; in the experiment on SF-295 CNS it was 81.9%; with SF-539 CNS it was 105%; in the experiment on UACC-257 melanoma, 97.6%. Besides, in the experiment on M14 melanoma, the growth is 76.4%.

`CNC(=O)OC1C(O[C@H]2C[C@H]3[C@@H]4CC=C5C[C@@H](O)CC[C@]5(C)[C@H]4CC[C@]3(C)[C@H]2[C@H](C)C(=O)CCC(C)C)OCC(O)C1OC1OCC(O)C(O)C1OC(=O)c1ccc(OC)cc1` (some centres not stated): the growth with NCI-H23 lung is 39.3%; in the experiment on NCI-H226 lung, 3.4% (active); in the experiment with NCI-H322M lung, 57.6%; with HOP-62 NSCLC, 0.544% (active); with NCI-H460 lung, 1.55% (active); in the experiment on NCI-H522 lung it was -35.8% (active). The growth in the experiment on A549/ATCC NSCLC is 11.5%; with 786-0 renal, -14.3% (active); with COLO 205 colon, -42.8% (active); in the experiment with DU-145 prostate it was 42%; with K-562 leukemia, -20.5% (active); in the experiment on MALME-3M melanoma, 4.11% (active). For the same molecule, the growth in the experiment on MDA-MB-231 breast was 32.5%; with RXF 393 renal it was -64.4% (active); in the experiment on SF-268 CNS, 0.344% (active); with SF-295 CNS it was -63.3% (active); with SF-539 CNS, -53.5% (active); with UACC-257 melanoma, -54.9% (active). The growth with M14 melanoma is -65.5% (active).

Consider `CC(C)(C)OC[C@@H]1N=C(c2ccc(Br)cc2)Nc2nc3ccccn3c2C1=O`, for which the growth in the experiment with NCI-H23 lung was 71.5%; with NCI-H226 lung it was 78.1%; in the experiment with NCI-H322M lung, 84.8%; with HOP-62 NSCLC it was 54.5%; in the experiment with NCI-H460 lung, 41.3%; with NCI-H522 lung, 33.4%. Moreover, the growth was 51.6% in the experiment on A549/ATCC NSCLC; 94.2% in the experiment with 786-0 renal; 62.7% with COLO 205 colon; 82.7% with DU-145 prostate; 25.3% in the experiment on K-562 leukemia; 51.5% in the experiment on MALME-3M melanoma. The growth is 61.5% in the experiment with MDA-MB-231 breast; 61.6% in the experiment on RXF 393 renal; 74.3% in the experiment on SF-268 CNS; 30.9% in the experiment on SF-295 CNS; 75.7% in the experiment with SF-539 CNS; 62.3% in the experiment with UACC-257 melanoma. The growth in the experiment on M14 melanoma is 46.4%.

On to `COc1cc(C)c(Cl)cc1C1=NN(c2ccc(S(N)(=O)=O)cc2)C(/C=C/c2ccccc2)C1` (configuration not stated), for which the growth was 50.5% in the experiment on NCI-H23 lung; 31.9% in the experiment with NCI-H226 lung; 107% in the experiment with NCI-H322M lung; 59.7% in the experiment on HOP-62 NSCLC; 26.8% in the experiment with NCI-H460 lung; 27% in the experiment on NCI-H522 lung. Further, the growth with A549/ATCC NSCLC was 34%; in the experiment with 786-0 renal, 63.4%; in the experiment on COLO 205 colon, 38.3%; with DU-145 prostate it was 82.6%; with K-562 leukemia, 23.1%; with MALME-3M melanoma it was 85.6%. Further, the growth was 88.4% with MDA-MB-231 breast; 58% in the experiment on RXF 393 renal; 70.2% in the experiment on SF-268 CNS; 63.7% in the experiment with SF-295 CNS; 103% with SF-539 CNS; 83.4% in the experiment with UACC-257 melanoma. Also, the growth with M14 melanoma is 72.2%.

For the molecule `O=C(c1ccccc1)C(CCc1ccccn1)CCc1ccccn1`, the growth in the experiment with NCI-H23 lung was 106%; in the experiment with NCI-H226 lung, 104%; in the experiment on NCI-H322M lung, 117%; in the experiment with HOP-62 NSCLC, 93.1%; in the experiment on NCI-H460 lung, 110%; in the experiment on NCI-H522 lung, 89.5%. Also, the growth is 98.3% with A549/ATCC NSCLC; 98.4% in the experiment with 786-0 renal; 105% with COLO 205 colon; 101% in the experiment with DU-145 prostate; 96.2% in the experiment on K-562 leukemia; 82.4% with MALME-3M melanoma. Further, the growth with MDA-MB-231 breast was 99.5%; with RXF 393 renal, 120%; in the experiment with SF-268 CNS, 101%; in the experiment on SF-295 CNS, 110%; with SF-539 CNS, 103%; in the experiment with UACC-257 melanoma, 109%. Besides, the growth in the experiment with M14 melanoma is 93.7%.

`Cc1nc(N)nc2c1CCC(Nc1ccccc1)S2` (configuration not stated): the growth with NCI-H23 lung is 104%; in the experiment with NCI-H226 lung it was 99.1%; with NCI-H322M lung, 101%; in the experiment with HOP-62 NSCLC, 112%; in the experiment with NCI-H460 lung, 109%; in the experiment with NCI-H522 lung, 91%. The growth with A549/ATCC NSCLC was 97.6%; in the experiment on 786-0 renal it was 103%; with COLO 205 colon, 107%; in the experiment on DU-145 prostate, 106%; with K-562 leukemia, 93.4%; in the experiment on MALME-3M melanoma, 96.3%. Further, the growth is 106% with MDA-MB-231 breast; 107% in the experiment with RXF 393 renal; 94.7% in the experiment with SF-268 CNS; 104% with SF-295 CNS; 96.7% with SF-539 CNS; 101% with UACC-257 melanoma. Further, the growth in the experiment with M14 melanoma was 108%.
